# VACV Venus inh: vaccinia inhibition (Venus reporter). Vaccinia virus Venus reporter expression, fluorescence. Potency, µM (doses to about 36.5 µM), actives largely listed as inhibitors. hit rate 0.46% among 330,000. AID 720580; calls by dose curve; tested in A549 cells; also: nearly all actives have a fitted effect of over 30% in size
# HCMV inh: blocks human cytomegalovirus replication; HFF cells, HCMV-luciferase reporter, 72 h; stronger effect = lower value; activity change, negative = inhibition, % at 57.5 µM; hit rate 4.5% among 410,000; in the data active = activity change below about -60%; inconclusive = no clear call, values can overlap the other calls; inactive = above about -39%
#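 After 16 h attachment at 37C, HFF cells received test compound and HCMV-luciferase (1 PFU/cell); reporter luminescence read 72 h later, data normalized against buffer-only and known inhibitor Salinomycin.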
# Vaccinia mCherry: inhibitors of vaccinia virus infection (mCherry reporter signal); AID 720579; Potency, µM (highest dose often 36.5 µM), most hits filed as inhibitors; hit rate 0.63% among 310,000; Vaccinia virus mCherry reporter infection, fluorescence; calls by dose curve; tested in A549 cells; also: nearly all actives have a fitted effect of over 35% in size
# MARV entry inh: inhibitors of Marburg virus binding or cell entry; Potency, µM (series often up to 37.8 µM), hits mostly inhibitors; hit rate 1.8% among 300,000; Marburg virus pseudotyped entry inhibition, cell reporter; calls by dose curve; tested in HEK293 cells
# FMDV antiviral: foot and mouth disease virus antiviral activity | FMDV antiviral cell-based qHTS | Potency, µM (highest dose often 57.9 µM), actives largely listed as inhibitors | hit rate 1.2% among 410,000; calls by dose curve; tested in HEK293T cells; also: read-out not given here; nearly all actives have a fitted effect of over 45% in size
# Lassa entry inh: inhibitors of Lassa virus binding or cell entry; Lassa virus pseudotype entry inhibition, cell reporter; Potency, µM (titrated, usually from 37.9 µM), hits mostly inhibitors; hit rate 1.2% among 300,000; calls by dose curve; tested in HEK293 cells; also: nearly all actives have a fitted effect of over 50% in size
# Numbers stand for hits; . = inactive; ? = inconclusive; / = no result given; ! = not confirmed by another sample; [ ] = dose if it differs, or a comment. An excerpt weighted towards active compounds, which were near 6.5% of everything screened.
SMILES,VACV Venus inh,HCMV inh,Vaccinia mCherry,MARV entry inh,FMDV antiviral,Lassa entry inh
COc1ccc(NC(=O)COc2ccccc2C(N)=O)cc1S(=O)(=O)N1CCCCC1,.,.,.,/,.,/
CC(C)[C@H]1COCCS(=O)(=O)N1Cc1cccc([N+](=O)[O-])c1,28µM,/,?,/,/,/
Oc1ccc(COCc2ccccc2)c2cccnc12,?,-99,.,?,.,?
CCCCC[n+]1ccn(C2=C([O-])c3ccccc3C(=O)/C2=N\S(=O)(=O)c2ccccc2)c1,?,-77,?,22µM,?,?
CCCn1c(=O)c2sccc2n2c(CCCC(=O)N3CCN(c4cccc(C)c4C)CC3)nnc12,.,.,.,/,16µM,.
COc1ccc(C(=O)c2c(-c3cccc(C)c3)oc3ccc(N4CCOCC4)cc23)cn1,.,-72.7,.,/,.,/
O=[N+]([O-])c1cc2c(cc1/C=N/n1c(-c3ccccc3)n[nH]c1=S)OCO2,.,-100,.,.,.,.
N#Cc1ccc2[nH]cc(C3c4cc(F)ccc4C=C(c4ccsc4)N3c3ccc(C#CCCO)cc3)c2c1 (centres undefined),.,.,.,/,.,/
O=C(c1ccccc1)c1ccc2nc(N3CCN(c4ccc(F)cc4)CC3)c3nncn3c2c1,?,-67,?,.,.,?
Cc1cc(C)nc(Nc2ccc(O)cc2)n1,.,.,.,.,.,.
COc1ccc(-c2cc(=O)n(-c3nc4ccccc4[nH]3)[nH]2)cc1,/,-89.7,/,?,.,?
Cc1ccc(C(C)C)c(O)c1C(=O)O,.,-62.9,.,/,.,/
CCN(CC)S(=O)(=O)c1ccc(Cl)c(NC(=O)COC(=O)c2cccn2C)c1,.,.,?,?,12.6µM,.
COc1cc(/C(C)=N/NC(=O)CSc2nncn2C)ccc1OCc1ccccc1Cl,.,.,.,.,.,.
CCCC[C@]12Cc3cc(C#N)ccc3[C@H](O1)c1c(c3cc(F)ccc3oc1=O)O2,/,/,/,.,/,/
COc1ccc(COC(=O)N/N=C2/C[C@@H](O)[C@@H](O)[C@@H]3[C@@H]4C(=O)N(Cc5ccccc5)C(=O)[C@H]4CC[C@H]23)cc1,/,/,/,.,/,/
Cc1ccccc1OCCn1cc(C(=O)O)c2ccccc21,.,.,.,.,.,.
C#CCOCCOCCOCCNc1nc(N2CCN(C(=O)CCCCCCCCCCNC(=O)[C@@H](CCSC)n3cc(CCO)nn3)CC2)nc(N2CCN(C(=O)CCCCCCCCCCNC(=O)[C@H]([C@@H](C)CC)n3cc(CCCCN=C(N)N)nn3)CC2)n1,8.91µM,/,?,/,?,/
COc1ccc(OC)c(NC(=O)Cn2c(=O)n(Cc3ccco3)c(=O)c3cc(OC)c(OC)cc32)c1,.,.,.,?,.,.
OCC1(CCOc2ccccc2)CCN(Cc2nc3ccc(F)cc3[nH]2)CC1,.,-61.8,.,?,?,?
CCN(CC)c1ccc(-c2nnc(SCC(=O)N(CCOC)c3c(N)n(CC(C)C)c(=O)[nH]c3=O)o2)cc1,?,.,8.9µM,?,.,.
COc1ccc([C@H]2CC(=O)c3sc(N)nc3C2)cc1,/,/,/,.,/,/
COc1ccc(NC(=O)c2nnn(CC(=O)Nc3ccc4c(c3)OCO4)c2N)c(OC)c1,.,.,.,.,.,?
CCCCCCSc1ccc(-c2nc3ccc(C)cn3c2NCc2ccccc2)cc1OC,.,.,?,/,.,/
CCOC(=O)C1(C)CCN1C(=O)c1cccc(C(F)(F)F)c1 (centres undefined),.,.,.,/,.,/
SMILES,VACV Venus inh,HCMV inh,Vaccinia mCherry,MARV entry inh,FMDV antiviral,Lassa entry inh
Cc1ccc(-n2c(-c3ccco3)nc3c(cnn3-c3ccccc3C)c2=O)cc1,.,-61!,.,.,?,?
COc1cc2c(NC3CCN(C)CC3)nc(N3CCCN(C)CC3)nc2cc1OCCCCCN(C)C,12.6µM,/,?,/,/,/
COc1cccc(-n2c(/C=C\c3ccc(Cl)cc3)nc3ccccc3c2=O)c1,.,?,.,/,?,.
CN(C)c1ccc(N/C=C/C(=O)c2ccccc2)cc1,/,.,/,?,10µM,6.5µM
CCOC(=O)c1cc(S(=O)(=O)NCCc2ccccc2)cn1C,.,.,.,.,.,.
COc1ccc(NS(=O)(=O)c2cc(NC(=O)[C@@H](NC(=O)c3ccccc3)C(C)C)ccc2C)cc1,.,-87.4,.,?,.,?
Cc1cnc(SCCN2CCOCC2)nc1C1CCCN(C(=O)c2cccc3c(C)c(C)[nH]c23)C1 (centres undefined),.,/,.,/,.,/
O=C1C(c2ccccc2)C2C=CC(C2)N1O (centres undefined),.,.,.,.,.,.
CN(Cc1ccccc1)C(=O)Nc1ccc2c(c1)N(C)C(=O)c1ccccc1S2,.,.,.,10µM,.,?
COCCNCCCOc1ccc(C)cc1Br,.,.,.,/,.,/
O=C1c2[nH]nc(-c3ccccc3O)c2C(c2cccc(O)c2)N1Cc1ccco1 (centres undefined),.,.,/,.,.,0.5µM
CC(C)c1ccc2[nH]c(O)c(N=NC(=O)c3cccc(S(=O)(=O)Nc4ccccc4Cl)c3)c2c1,.,.,.,?,.,.
CC1(C)OC(=O)C(=NNc2ccccc2)C(=O)O1,.,.,.,?,.,.
COc1ccc2nc(NC(=O)c3nc(S(=O)(=O)Cc4ccccc4)ncc3Cl)sc2c1,.,-100.7,.,?,25.1µM,?
O=C(/C=C/c1ccc(Cl)cc1)NC1CCS(=O)(=O)C1 (centres undefined),.,?,.,.,.,.
Cc1cc(N2CCN(C(=O)c3ccco3)CC2)n2nc(-c3cccc(F)c3)cc2n1,/,-63,/,?,?,.
CCOC(=O)C1(Cc2ccccc2C)CCCN(S(=O)(=O)c2cccnc2)C1 (centres undefined),.,-93,.,?,.,.
CCCCCOc1ccc(NC2=CC(=O)CCC2)cc1,.,?,.,.,.,?
Cc1cc(C)nc(NC(=O)Cc2ccc([N+](=O)[O-])cc2)c1,.,.,.,.,.,?
COc1ccc(N2CCc3c(C)nc4c(OC)cc(OC)cc4c32)c(OC)c1,/,.,/,11.6µM,.,?
COc1ccc(C2=CC(=O)N(CCN)C2)cc1,/,.,/,/,/,/
COc1ccc(C(=O)N2CCC[C@@]3(CCN(Cc4nccs4)C3)C2)cc1,/,/,/,/,.,/
CCC(/C=C1\Sc2ccc(OC)cc2N1CCO)=C\c1sc2ccc(OC)cc2[n+]1CCO,.,-98,.,?,18µM,?
O=C(O)c1ccc(O)c2ncccc12,/,.,/,/,.,/
CC1CCN(c2nnc(N3CCC(C)CC3)c3ccccc23)CC1,.,.,.,/,.,/
CCOc1ccc(N(CC(=O)Nc2ccccc2CC)S(=O)(=O)c2c(C)noc2C)cc1,?,-91,.,?,.,.
